Laboratory results: PubChem BioAssay
The source made the active and inactive calls.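 Rule for the calls, unless noted: active = inhibition above 54%, about 3 SD of non-fluorescent compounds; inactive = the rest.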

The molecules below were run against Beta-2 adrenergic receptor (Homo sapiens) (UniProt P07550) (assay: agonist-induced loss of surface beta2AR – cell-based, FAP fluorogen, flow cytometry, validation set, pilot screen (AID 504459;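 active = percent response above 42, roughly 3 SD of non-fluorescent test compounds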;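 note: agonist-driven loss of surface beta2AR via internalization measured by FAP dye flow cytometry; reference of the scale not given here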)). Details: Am2.2-beta2AR cells, at 10 µM, active compounds read high.
Chain of Beta-2 adrenergic receptor (Homo sapiens) (P07550 whole entry, looked up): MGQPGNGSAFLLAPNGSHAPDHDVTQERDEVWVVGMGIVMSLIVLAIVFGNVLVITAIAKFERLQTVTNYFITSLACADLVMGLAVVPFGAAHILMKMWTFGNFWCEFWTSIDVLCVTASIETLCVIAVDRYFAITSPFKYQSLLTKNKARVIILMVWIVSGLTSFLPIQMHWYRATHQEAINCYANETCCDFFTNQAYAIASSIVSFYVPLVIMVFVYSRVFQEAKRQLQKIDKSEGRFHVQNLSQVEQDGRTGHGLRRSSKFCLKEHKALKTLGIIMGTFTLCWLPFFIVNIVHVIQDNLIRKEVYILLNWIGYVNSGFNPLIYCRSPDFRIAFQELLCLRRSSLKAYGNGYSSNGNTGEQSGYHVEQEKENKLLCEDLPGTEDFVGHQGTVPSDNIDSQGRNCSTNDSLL
`CCC(COC(=O)c1cc(OC)c(OC)c(OC)c1)(c1ccccc1)N(C)C` (configuration not stated) was tested, and the response was -24.8% (inactive). For `CCCC(C)(COC(N)=O)COC(=O)NC(C)C` (configuration not stated), the response was -23.9% (inactive). For `c1cnc2c(c1)ccc1ncccc12`, the response was -15% (inactive). For `NCCc1ccc(O)cc1`, the response was -14.8% (inactive). For `Clc1ccc(COC(Cn2ccnc2)c2ccc(Cl)cc2Cl)c(Cl)c1` (configuration not stated), the response was -12.4% (inactive). In the case of `CC12CN3CC(c4ccccc4)(CN(C1)C31CCCCC1)C2=O`, the response is reported as 15.3% (inactive). In the case of `COc1cc(/C=C2\C(=O)NC(=O)N(c3ccccc3)C2=O)c([N+](=O)[O-])cc1OC`, the response is reported as 0.05% (inactive). With `CC12CCC3C(CC=C4CC5(CCC43C)OCCO5)C1CCC2=O` (configuration not stated) the response was 0.6% (inactive). With `CCCC(=O)OCC[N+](C)(C)C` the response was 9.88% (inactive). In the case of `C[C@]12CCC(=O)C=C1CC[C@@H]1[C@@H]2C(=O)C[C@]2(C)C(=O)CC[C@@H]12`, the response is reported as -22.9% (inactive). For `Cc1nc2ccccc2c(=O)n1-c1ccc(C(=O)O)cc1`, the response was 0.79% (inactive). For `Cc1c2ccncc2c(C)c2c1[nH]c1ccccc12`, the response was -323% (inactive). `CC/C(=C\C=C\[C@@H]1C=C[C@@H]2CCC[C@H]2[C@@H]1C(=O)c1ccc[nH]1)[C@@H]1O[C@@H]([C@@H](C)C(=O)O)CC[C@@H]1C` was tested, and the response was 9.7% (inactive). In the case of `C[C@]12CCC(=O)C(O)=C1CC[C@@H]1[C@@H]2CC[C@]2(C)C(=O)CC[C@@H]12`, the response is reported as 4.26% (inactive). In the case of `O=C1CSC2N1CCNC21CCCCC1` (configuration not stated), the response is reported as 2.41% (inactive). In the case of `C[C@H]1CCCC(=O)CCCCCc2cc(O)cc(O)c2C(=O)O1`, the response is reported as -25.5% (inactive). For `CC(=O)Nc1cc([As](=O)(O)O)ccc1O`, the response was -23.7% (inactive). `NCC(O)c1ccc(O)cc1` (configuration not stated) was tested, and the response was 8.68% (inactive).

These molecules were tested against AP-2 complex subunit beta (Homo sapiens) (UniProt P63010) (assay: beta-arrestin/AP2 interaction blockers – biochemical, validation set, GST-AP2 beads, flow cytometry, pilot screen (AID 504541;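 note: AP2 carries R879A mutation and is captured from E. coli lysate; bead-bound FITC arrestin peptide fluorescence measuring arrestin peptide binding to AP2; 0% = DMSO wells and 100% = excess unlabeled arrestin peptide control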)). Details: FITC arrestin peptide, at 10 µM, active compounds read high.
Chain of AP-2 complex subunit beta (Homo sapiens) (P63010 whole entry, looked up, one chain of several): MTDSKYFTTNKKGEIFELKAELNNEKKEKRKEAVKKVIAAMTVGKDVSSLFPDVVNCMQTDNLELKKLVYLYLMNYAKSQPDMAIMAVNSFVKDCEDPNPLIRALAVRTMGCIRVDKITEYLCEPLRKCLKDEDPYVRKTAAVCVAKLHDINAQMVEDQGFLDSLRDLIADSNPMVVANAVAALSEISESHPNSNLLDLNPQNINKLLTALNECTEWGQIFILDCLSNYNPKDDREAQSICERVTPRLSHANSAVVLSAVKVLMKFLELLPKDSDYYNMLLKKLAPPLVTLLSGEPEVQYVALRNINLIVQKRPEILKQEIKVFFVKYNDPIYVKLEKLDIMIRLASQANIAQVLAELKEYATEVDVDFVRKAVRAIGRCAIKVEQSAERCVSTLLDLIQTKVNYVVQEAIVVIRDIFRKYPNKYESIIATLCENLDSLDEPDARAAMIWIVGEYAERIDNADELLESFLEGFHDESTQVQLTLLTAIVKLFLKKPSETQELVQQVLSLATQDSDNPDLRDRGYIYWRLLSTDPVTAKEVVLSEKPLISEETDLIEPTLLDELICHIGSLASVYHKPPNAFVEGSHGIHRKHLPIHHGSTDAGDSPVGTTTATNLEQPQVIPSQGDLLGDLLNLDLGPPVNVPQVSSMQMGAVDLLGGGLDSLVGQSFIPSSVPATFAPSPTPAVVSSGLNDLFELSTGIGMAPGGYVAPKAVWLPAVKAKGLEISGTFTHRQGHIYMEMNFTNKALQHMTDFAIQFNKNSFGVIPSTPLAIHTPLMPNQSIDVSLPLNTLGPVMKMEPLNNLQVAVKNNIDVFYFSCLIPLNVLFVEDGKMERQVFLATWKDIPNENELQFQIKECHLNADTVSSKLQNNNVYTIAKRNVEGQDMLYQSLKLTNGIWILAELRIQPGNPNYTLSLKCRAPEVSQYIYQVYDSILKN
`CCC(COC(=O)c1cc(OC)c(OC)c(OC)c1)(c1ccccc1)N(C)C` (configuration not stated) was tested, and the inhibition was -3.75% (inactive). `Nc1ccc([As](=O)(O)O)cc1` was tested, and the inhibition was -9.89% (inactive). With `CCCC(C)(COC(N)=O)COC(=O)NC(C)C` (configuration not stated) the inhibition was -2.17% (inactive). In the case of `c1cnc2c(c1)ccc1ncccc12`, the inhibition is reported as -6.24% (inactive). In the case of `NCCc1ccc(O)cc1`, the inhibition is reported as 5.64% (inactive). With `C[C@]12CC[C@@H]3c4ccc(O)c(O)c4CC[C@H]3[C@@H]1CC[C@@H]2O` the inhibition was 1.47% (inactive). `CC(CCc1ccccc1)NC(C)C(O)c1ccc(O)cc1` (configuration not stated) was tested, and the inhibition was 2.09% (inactive). In the case of `Clc1ccc(COC(Cn2ccnc2)c2ccc(Cl)cc2Cl)c(Cl)c1` (configuration not stated), the inhibition is reported as -8.06% (inactive). `CC12CN3CC(c4ccccc4)(CN(C1)C31CCCCC1)C2=O` was tested, and the inhibition was -0.95% (inactive). With `c1ccc2c(c1)OCC(C1=NCCN1)O2` (configuration not stated) the inhibition was -3.31% (inactive). For `COc1cc(/C=C2\C(=O)NC(=O)N(c3ccccc3)C2=O)c([N+](=O)[O-])cc1OC`, the inhibition was 5.39% (inactive). For `CC12CCC3C(CC=C4CC5(CCC43C)OCCO5)C1CCC2=O` (configuration not stated), the inhibition was -3.19% (inactive). For `COc1ccc2c3c([nH]c2c1)C(C)=NCC3`, the inhibition was 10.6% (inactive). With `CCCC(=O)OCC[N+](C)(C)C` the inhibition was 5.57% (inactive). With `C[C@]12CCC(=O)C=C1CC[C@@H]1[C@@H]2C(=O)C[C@]2(C)C(=O)CC[C@@H]12` the inhibition was 0.49% (inactive). In the case of `Cc1nc2ccccc2c(=O)n1-c1ccc(C(=O)O)cc1`, the inhibition is reported as 34.5% (inactive). For `Cc1c2ccncc2c(C)c2c1[nH]c1ccccc12`, the inhibition was 5.87% (inactive). With `CC/C(=C\C=C\[C@@H]1C=C[C@@H]2CCC[C@H]2[C@@H]1C(=O)c1ccc[nH]1)[C@@H]1O[C@@H]([C@@H](C)C(=O)O)CC[C@@H]1C` the inhibition was 0.83% (inactive). For `C[C@]12CCC(=O)C(O)=C1CC[C@@H]1[C@@H]2CC[C@]2(C)C(=O)CC[C@@H]12`, the inhibition was 0.25% (inactive). With `CN1[C@@H]2CC[C@H]1CC(OC(=O)C1C=Nc3ccccc31)C2` (some centres not stated) the inhibition was -15.4% (inactive). In the case of `O=C1CSC2N1CCNC21CCCCC1` (configuration not stated), the inhibition is reported as 4.77% (inactive). For `C[C@H]1CCCC(=O)CCCCCc2cc(O)cc(O)c2C(=O)O1`, the inhibition was -10.7% (inactive). `CC(=O)Nc1cc([As](=O)(O)O)ccc1O` was tested, and the inhibition was -6.36% (inactive). For `NCC(O)c1ccc(O)cc1` (configuration not stated), the inhibition was -8.51% (inactive).
